This note sets out measurements from PMC7862700, “An all-to-all approach to the identification of sequence-specific readers for epigenetic DNA modifications on cytosine”.

Common to all, as to assay: DAPPL (digital affinity profiling via proximity ligation, sequencing); 10 mM Tris-HCl pH 7.5, 50 mM NaCl, 1 mM DTT, 4% glycerol, room temperature, 30 min; GST-TFs on glutathione beads, 16-mer random dsDNA library, 0.1% formaldehyde crosslink after washing; high values mean tight binding
One experiment deals with T1, FEV (Homo sapiens, UniProt Q99581 1-238).
T1 sequence: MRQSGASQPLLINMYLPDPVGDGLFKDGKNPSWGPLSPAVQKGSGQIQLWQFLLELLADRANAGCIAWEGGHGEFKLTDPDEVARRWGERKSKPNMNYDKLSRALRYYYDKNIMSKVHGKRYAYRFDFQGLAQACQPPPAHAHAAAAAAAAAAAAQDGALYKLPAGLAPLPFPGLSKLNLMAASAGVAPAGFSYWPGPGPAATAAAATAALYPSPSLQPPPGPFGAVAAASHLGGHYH
The settings on record: protein: recombinant; tags: N-terminal GST; dsDNA, one strand shown. The gist of the method:
(§1)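 Binding signal is each hexamer's read frequency for a factor divided by its frequency in the tag-only sample. The factors were GST-fused human transcription factors from yeast, captured on glutathione beads, DNA-barcoded and pooled with that sample. Pools were incubated with 200 nmole of a random double-stranded 16-mer DNA library in Tris/NaCl/DTT/glycerol buffer at room temperature for 30 min, then washed, crosslinked with 0.1% formaldehyde, proximity-ligated with BsaI/T4 ligase (1 h, 37 °C), PCR-amplified and sequenced on an Illumina NextSeq500.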

The target in a further experiment is ETV5 (Homo sapiens, UniProt P41161 1-510). The settings on record: protein: recombinant; tags: N-terminal GST; dsDNA, one strand shown. The gist of the method:
as §1

The target of another experiment is HSF1 (Homo sapiens, UniProt Q00613 1-529). The settings on record: protein: recombinant; tags: N-terminal GST; chain copies: 3; dsDNA, one strand shown. The method in brief: as §1
In a further experiment the target is T2, SPIC (Homo sapiens, UniProt Q8N5J4 1-248).
T2 sequence: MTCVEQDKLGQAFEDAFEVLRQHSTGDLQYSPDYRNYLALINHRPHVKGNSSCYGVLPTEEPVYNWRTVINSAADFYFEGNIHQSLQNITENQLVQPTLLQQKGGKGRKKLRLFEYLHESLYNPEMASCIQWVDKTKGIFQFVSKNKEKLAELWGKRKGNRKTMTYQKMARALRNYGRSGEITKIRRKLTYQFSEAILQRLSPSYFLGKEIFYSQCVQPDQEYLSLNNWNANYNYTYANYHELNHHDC
The settings on record: protein: recombinant; tags: N-terminal GST; dsDNA, one strand shown. The gist of the method:
as §1

A further experiment has as its target ELF4 (Homo sapiens, UniProt Q99607 1-663). The settings on record: protein: recombinant; tags: N-terminal GST; dsDNA, one strand shown. The method in brief: as §1
The target of another experiment is T3, ELK4 (Homo sapiens, UniProt P28324-2 1-405).
T3 sequence: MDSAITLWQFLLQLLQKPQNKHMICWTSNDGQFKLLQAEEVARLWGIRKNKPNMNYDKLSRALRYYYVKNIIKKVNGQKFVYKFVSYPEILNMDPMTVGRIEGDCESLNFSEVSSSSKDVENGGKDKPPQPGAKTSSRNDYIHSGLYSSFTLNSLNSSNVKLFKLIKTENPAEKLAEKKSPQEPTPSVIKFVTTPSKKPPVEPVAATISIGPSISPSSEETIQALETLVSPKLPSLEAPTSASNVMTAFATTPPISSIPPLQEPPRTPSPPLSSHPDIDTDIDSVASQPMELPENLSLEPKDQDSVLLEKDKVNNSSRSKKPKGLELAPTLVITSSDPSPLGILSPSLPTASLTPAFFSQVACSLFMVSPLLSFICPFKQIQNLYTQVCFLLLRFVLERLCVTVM
The settings on record: protein: recombinant; tags: N-terminal GST; dsDNA, one strand shown. The method in brief: as §1

In the next experiment the target is T4, ETV2 (Homo sapiens, UniProt O00321 1-342).
T4 sequence: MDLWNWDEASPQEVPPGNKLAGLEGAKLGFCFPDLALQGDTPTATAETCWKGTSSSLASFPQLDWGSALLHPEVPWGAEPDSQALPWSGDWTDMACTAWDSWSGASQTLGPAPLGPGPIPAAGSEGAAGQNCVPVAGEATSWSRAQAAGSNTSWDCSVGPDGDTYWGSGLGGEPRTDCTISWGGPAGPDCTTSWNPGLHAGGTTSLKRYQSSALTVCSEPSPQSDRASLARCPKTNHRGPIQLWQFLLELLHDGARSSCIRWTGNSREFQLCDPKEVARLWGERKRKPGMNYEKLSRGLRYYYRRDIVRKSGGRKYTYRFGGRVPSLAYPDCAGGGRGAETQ
The settings on record: protein: recombinant; tags: N-terminal GST; dsDNA, one strand shown. The gist of the method:
as §1

The next experiment has as its target T5, ELF3 (Homo sapiens, UniProt P78545 1-371).
T5 sequence: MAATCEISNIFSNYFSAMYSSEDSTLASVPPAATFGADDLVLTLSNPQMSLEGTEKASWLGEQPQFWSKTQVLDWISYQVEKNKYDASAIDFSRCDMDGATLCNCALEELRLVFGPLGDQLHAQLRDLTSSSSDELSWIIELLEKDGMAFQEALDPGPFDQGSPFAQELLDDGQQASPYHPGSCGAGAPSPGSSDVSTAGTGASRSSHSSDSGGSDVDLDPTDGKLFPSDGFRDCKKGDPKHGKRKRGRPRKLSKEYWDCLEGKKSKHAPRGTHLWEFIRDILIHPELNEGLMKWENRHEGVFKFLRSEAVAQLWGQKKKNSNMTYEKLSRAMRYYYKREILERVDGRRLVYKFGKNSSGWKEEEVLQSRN
The settings on record: protein: recombinant; tags: N-terminal GST; dsDNA, one strand shown. The gist of the method: as §1

The next experiment concerns the target CRX (Homo sapiens, UniProt O43186 1-299). The settings on record: protein: recombinant; tags: N-terminal GST; dsDNA, one strand shown. The gist of the method: as §1
The target in the next experiment is ETV1 (Homo sapiens, UniProt P50549 1-477). The settings on record: protein: recombinant; tags: N-terminal GST; dsDNA, one strand shown. The method in brief:
as §1

The target of the next experiment is T6, ERF (Homo sapiens, UniProt P50548 1-548).
T6 sequence: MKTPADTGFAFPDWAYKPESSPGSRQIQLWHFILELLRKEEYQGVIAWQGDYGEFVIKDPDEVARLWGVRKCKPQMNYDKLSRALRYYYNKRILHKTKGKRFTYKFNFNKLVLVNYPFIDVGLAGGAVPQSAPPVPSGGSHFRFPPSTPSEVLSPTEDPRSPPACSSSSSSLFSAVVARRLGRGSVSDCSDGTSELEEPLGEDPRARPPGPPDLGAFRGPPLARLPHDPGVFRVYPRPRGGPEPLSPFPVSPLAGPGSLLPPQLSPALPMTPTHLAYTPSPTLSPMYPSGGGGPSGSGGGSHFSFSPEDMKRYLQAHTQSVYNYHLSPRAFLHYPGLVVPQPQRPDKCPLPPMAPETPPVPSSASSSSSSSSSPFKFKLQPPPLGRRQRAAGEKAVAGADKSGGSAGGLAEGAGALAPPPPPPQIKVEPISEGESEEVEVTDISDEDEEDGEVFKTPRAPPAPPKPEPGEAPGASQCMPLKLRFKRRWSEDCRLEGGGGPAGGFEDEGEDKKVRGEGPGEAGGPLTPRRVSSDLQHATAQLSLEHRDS
The settings on record: protein: recombinant; tags: N-terminal GST; dsDNA, one strand shown. The gist of the method: as §1

The target of a further experiment is T7, ETV3L (Homo sapiens, UniProt Q6ZN32 1-361).
T7 sequence: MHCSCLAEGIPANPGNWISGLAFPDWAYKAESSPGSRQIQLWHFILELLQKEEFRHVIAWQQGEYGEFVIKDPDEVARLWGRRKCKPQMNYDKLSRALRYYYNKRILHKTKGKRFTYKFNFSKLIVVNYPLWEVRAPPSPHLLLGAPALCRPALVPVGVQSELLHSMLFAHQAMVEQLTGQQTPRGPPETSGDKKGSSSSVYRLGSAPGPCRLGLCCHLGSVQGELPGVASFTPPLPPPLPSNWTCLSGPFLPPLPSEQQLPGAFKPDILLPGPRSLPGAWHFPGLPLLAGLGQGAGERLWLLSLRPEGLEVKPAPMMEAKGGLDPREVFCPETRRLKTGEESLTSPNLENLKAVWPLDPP
The settings on record: protein: recombinant; tags: N-terminal GST; dsDNA, one strand shown. The method in brief:
as §1

The next experiment has as its target T8, ETS2 (Homo sapiens, UniProt P15036 1-469).
T8 sequence: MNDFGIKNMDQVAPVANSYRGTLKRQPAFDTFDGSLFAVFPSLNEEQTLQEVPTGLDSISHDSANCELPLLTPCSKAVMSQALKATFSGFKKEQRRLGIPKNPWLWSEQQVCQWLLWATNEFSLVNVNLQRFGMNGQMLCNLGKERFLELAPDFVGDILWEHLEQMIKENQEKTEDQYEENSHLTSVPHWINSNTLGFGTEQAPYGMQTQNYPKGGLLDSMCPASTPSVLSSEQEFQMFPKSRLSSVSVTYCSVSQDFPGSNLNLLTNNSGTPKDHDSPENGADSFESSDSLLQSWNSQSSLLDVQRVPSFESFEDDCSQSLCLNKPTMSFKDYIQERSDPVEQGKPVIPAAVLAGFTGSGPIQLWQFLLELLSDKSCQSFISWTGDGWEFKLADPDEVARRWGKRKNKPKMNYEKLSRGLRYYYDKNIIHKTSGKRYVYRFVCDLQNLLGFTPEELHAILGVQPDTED
The settings on record: protein: recombinant; tags: N-terminal GST; dsDNA, one strand shown. The gist of the method:
as §1

A further experiment has as its target T9, SPDEF (Homo sapiens, UniProt O95238 1-335).
T9 sequence: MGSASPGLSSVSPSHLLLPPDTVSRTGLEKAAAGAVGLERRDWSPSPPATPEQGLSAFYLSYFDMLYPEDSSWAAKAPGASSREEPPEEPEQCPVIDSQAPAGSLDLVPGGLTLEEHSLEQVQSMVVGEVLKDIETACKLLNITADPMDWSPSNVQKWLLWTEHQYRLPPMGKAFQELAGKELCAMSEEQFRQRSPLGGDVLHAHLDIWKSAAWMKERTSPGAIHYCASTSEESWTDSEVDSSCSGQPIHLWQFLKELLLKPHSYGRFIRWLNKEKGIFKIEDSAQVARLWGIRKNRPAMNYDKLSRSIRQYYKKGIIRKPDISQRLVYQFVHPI
The settings on record: protein: recombinant; tags: N-terminal GST; dsDNA, one strand shown. The gist of the method: as §1

The target of the next experiment is T10, ETV7 (Homo sapiens, UniProt Q9Y603 1-341).
T10 sequence: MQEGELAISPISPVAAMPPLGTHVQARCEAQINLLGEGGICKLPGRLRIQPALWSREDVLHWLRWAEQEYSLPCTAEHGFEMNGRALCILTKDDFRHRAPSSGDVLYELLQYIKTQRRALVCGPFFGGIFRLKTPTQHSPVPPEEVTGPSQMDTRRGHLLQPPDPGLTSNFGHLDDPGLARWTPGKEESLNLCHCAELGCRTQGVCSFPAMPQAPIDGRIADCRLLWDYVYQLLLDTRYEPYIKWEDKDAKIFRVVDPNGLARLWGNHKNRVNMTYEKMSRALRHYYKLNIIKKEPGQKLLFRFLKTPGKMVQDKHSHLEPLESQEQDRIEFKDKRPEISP
The settings on record: protein: recombinant; tags: N-terminal GST; dsDNA, one strand shown. The method in brief: as §1

The target of the next experiment is T11, ELF5 (Homo sapiens, UniProt Q9UKW6-2 1-255).
T11 sequence: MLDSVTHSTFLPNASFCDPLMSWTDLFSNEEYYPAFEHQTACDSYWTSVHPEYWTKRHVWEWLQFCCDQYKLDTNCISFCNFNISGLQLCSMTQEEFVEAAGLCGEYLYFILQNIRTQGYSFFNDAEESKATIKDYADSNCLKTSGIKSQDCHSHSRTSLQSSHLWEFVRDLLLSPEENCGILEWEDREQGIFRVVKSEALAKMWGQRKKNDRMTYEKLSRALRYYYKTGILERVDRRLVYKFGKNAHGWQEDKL
The settings on record: protein: recombinant; tags: N-terminal GST; dsDNA, one strand shown. The method in brief: as §1

Another experiment concerns the target T12, ETV3 (Homo sapiens, UniProt P41162-2 1-143).
T12 sequence: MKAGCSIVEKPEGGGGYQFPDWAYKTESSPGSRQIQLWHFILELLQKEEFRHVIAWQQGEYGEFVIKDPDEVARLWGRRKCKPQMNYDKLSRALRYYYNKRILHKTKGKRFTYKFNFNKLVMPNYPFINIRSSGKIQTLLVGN
The settings on record: protein: recombinant; tags: N-terminal GST; dsDNA, one strand shown. The gist of the method: as §1

In the next experiment the target is ETV6 (Homo sapiens, UniProt P41212 1-452). The settings on record: protein: recombinant; tags: N-terminal GST; dsDNA, one strand shown. The gist of the method: as §1
Sequence of ETV6 (P41212 whole entry): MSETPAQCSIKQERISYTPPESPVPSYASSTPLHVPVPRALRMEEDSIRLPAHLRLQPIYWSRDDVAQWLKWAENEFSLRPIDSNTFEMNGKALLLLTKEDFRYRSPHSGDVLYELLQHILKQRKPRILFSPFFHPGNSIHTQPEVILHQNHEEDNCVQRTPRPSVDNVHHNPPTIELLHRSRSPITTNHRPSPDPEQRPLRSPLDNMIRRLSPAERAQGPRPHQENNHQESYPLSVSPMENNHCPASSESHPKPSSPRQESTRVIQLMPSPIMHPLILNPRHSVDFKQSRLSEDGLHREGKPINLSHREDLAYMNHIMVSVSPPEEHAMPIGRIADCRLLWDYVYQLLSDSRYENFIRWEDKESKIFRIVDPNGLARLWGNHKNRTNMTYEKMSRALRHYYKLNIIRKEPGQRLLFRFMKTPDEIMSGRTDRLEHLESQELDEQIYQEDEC

Sequence of ELF4 (Q99607 whole entry): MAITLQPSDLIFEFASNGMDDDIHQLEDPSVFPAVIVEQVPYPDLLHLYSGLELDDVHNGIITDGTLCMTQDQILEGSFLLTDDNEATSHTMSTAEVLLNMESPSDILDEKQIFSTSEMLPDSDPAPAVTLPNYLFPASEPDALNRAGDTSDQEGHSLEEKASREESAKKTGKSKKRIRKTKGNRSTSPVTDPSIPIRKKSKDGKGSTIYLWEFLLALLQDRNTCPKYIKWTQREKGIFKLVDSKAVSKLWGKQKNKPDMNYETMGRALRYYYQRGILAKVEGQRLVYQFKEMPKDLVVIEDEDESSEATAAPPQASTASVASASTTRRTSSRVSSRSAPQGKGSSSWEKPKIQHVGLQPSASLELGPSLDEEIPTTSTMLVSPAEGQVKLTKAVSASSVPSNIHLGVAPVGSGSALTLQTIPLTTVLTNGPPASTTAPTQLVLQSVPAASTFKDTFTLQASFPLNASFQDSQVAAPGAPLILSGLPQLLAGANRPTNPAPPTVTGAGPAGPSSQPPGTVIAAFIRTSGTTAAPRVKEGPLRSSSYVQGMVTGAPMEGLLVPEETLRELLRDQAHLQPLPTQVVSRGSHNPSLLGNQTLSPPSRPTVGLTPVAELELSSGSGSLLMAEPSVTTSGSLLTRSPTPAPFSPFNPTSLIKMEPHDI
Sequence of ETV5 (P41161 whole entry): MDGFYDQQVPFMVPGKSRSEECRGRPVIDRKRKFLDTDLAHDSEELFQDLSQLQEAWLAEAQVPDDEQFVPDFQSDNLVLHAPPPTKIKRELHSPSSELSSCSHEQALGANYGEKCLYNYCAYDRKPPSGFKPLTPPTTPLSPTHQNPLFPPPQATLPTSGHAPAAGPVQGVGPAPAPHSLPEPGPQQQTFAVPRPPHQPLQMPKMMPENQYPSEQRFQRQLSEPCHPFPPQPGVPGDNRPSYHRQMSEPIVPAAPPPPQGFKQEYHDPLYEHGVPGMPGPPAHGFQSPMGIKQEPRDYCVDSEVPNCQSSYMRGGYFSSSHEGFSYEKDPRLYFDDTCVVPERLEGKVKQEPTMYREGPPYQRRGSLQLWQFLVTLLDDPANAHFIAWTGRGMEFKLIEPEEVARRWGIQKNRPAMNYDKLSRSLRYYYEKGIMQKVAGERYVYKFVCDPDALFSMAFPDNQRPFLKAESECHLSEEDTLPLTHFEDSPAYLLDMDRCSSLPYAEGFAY
Sequence of HSF1 (Q00613 whole entry): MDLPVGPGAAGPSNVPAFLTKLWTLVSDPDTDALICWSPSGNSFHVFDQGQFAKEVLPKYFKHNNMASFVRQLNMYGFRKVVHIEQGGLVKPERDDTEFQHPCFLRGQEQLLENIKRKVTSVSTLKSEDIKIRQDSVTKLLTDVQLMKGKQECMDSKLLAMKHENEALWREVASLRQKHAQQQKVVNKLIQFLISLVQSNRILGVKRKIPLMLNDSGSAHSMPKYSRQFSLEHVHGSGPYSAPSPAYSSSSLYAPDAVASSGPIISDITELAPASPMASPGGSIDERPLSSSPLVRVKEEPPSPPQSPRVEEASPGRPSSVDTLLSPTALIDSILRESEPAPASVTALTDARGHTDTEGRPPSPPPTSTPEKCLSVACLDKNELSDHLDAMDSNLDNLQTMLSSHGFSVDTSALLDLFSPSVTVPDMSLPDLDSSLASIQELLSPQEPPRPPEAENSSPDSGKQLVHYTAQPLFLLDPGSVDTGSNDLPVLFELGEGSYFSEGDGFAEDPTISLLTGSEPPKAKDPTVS
Sequence of CRX (O43186 whole entry): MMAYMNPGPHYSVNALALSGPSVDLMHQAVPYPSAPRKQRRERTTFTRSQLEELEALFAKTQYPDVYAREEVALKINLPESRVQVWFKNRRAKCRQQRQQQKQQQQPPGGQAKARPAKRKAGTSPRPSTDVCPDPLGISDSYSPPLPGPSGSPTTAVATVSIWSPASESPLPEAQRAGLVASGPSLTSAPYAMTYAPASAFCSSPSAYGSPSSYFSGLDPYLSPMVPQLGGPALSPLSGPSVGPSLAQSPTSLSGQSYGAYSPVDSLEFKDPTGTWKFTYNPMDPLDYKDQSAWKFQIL
Sequence of ETV1 (P50549 whole entry): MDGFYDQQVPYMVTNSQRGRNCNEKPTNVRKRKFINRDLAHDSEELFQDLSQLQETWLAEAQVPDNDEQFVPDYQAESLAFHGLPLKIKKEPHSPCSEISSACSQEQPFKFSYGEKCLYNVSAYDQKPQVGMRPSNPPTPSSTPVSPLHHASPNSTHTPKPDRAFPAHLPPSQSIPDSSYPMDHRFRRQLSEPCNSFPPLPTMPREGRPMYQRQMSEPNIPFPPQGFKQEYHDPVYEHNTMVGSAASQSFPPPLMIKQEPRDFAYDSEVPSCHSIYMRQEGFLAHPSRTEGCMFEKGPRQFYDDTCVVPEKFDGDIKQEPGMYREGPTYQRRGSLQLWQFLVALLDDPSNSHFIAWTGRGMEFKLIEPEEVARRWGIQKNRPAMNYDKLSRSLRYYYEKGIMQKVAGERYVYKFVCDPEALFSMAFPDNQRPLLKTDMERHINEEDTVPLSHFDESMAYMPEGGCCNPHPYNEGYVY

On to TGGCTA, for which the binding signal in the experiment with FEV is 1.22 fold enrichment (6-mer frequency, TF over GST control); with ETV5 it was 1.2 fold enrichment (6-mer frequency, TF over GST control); with HSF1 it was 1.25 fold enrichment (6-mer frequency, TF over GST control); in the experiment with SPIC, 1.25 fold enrichment (6-mer frequency, TF over GST control); with ELF4, 1.19 fold enrichment (6-mer frequency, TF over GST control); with ELK4, 1.47 fold enrichment (6-mer frequency, TF over GST control). Further, the binding signal with ETV2 is 1.23 fold enrichment (6-mer frequency, TF over GST control); with ELF3 it was 1.27 fold enrichment (6-mer frequency, TF over GST control); in the experiment with CRX, 1.35 fold enrichment (6-mer frequency, TF over GST control); with ETV1, 1.16 fold enrichment (6-mer frequency, TF over GST control); with ERF it was 1.33 fold enrichment (6-mer frequency, TF over GST control); with ETV3L, 1.21 fold enrichment (6-mer frequency, TF over GST control). Moreover, the binding signal in the experiment with ETS2 is 1.16 fold enrichment (6-mer frequency, TF over GST control); with SPDEF it was 1.28 fold enrichment (6-mer frequency, TF over GST control); in the experiment with ETV7, 1.29 fold enrichment (6-mer frequency, TF over GST control); in the experiment with ELF5, 1.14 fold enrichment (6-mer frequency, TF over GST control); with ETV3 it was 1.18 fold enrichment (6-mer frequency, TF over GST control); in the experiment with ETV6, 1.28 fold enrichment (6-mer frequency, TF over GST control).
